Assay results taken from PubChem BioAssay (NCI).
Where “and” joins values, the source holds several entries; their conditions need not be identical. Equal entries are not always repeated. This is part of a sample that, as a whole, favours compounds with a hit. Of some 83,000 tested, about 20% had one in any assay.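 The endpoint reported here, percent growth, reads 100 for growth as untreated, 0 for no net growth and -100 for all cells dead.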 Calls of active or inactive are those of the source. The calls were made as follows: active = growth percent below 10; inactive = the rest.

What was measured:
Test in all cases: NCI-60 one-dose screen, 48 h (100 = growth as untreated, 0 = no growth, -100 = all killed)
Conditions in all cases: 10 µM unless noted
[1] = system: NCI-H23 lung
[2] = system: NCI-H226 lung
[3] = system: NCI-H322M lung
[4] = system: HOP-62 NSCLC
[5] = system: NCI-H460 lung
[6] = system: HOP-92 NSCLC
[7] = system: NCI-H522 lung
[8] = system: A549/ATCC NSCLC
[9] = system: 786-0 renal
[10] = system: COLO 205 colon
[11] = system: DU-145 prostate
[12] = system: K-562 leukemia
[13] = system: MALME-3M melanoma
[14] = system: MDA-MB-231 breast
[15] = system: RXF 393 renal
[16] = system: SF-268 CNS
[17] = system: SF-295 CNS
[18] = system: SF-539 CNS
[19] = system: UACC-257 melanoma
[20] = system: M14 melanoma

Row | SMILES | growth [1] | growth [2] | growth [3] | growth [4] | growth [5] | growth [6] | growth [7] | growth [8] | growth [9] | growth [10] | growth [11] | growth [12] | growth [13] | growth [14] | growth [15] | growth [16] | growth [17] | growth [18] | growth [19] | growth [20]
1 | CC[C@H](C)[C@H](NC(=O)c1ncccn1)C(=O)N(C)[C@H](C[C@@H](OC(C)=O)c1nc(C(=O)N[C@@H](Cc2ccccc2)C[C@H](C)C(=O)OC)cs1)C(C)C | 40.9% (inactive) | 51.2% (inactive) | 42% (inactive) | 22.8% (inactive) | 10.8% (inactive) | 33.5% (inactive) | 0.376% (active) | 32.9% (inactive) | 38.5% (inactive) | 4.56% (active) | 9.45% (active) | 7.26% (active) | 60.7% (inactive) | 4.19% (active) | -8.95% (active) | 30.6% (inactive) | 14.4% (inactive) | -51.1% (active) | 50.2% (inactive) | 5.61% (active)
2 | COC1C(O)CC(OC2CC(Oc3cc4cc5c(c(O)c4c(O)c3C)C(=O)[C@@H](OC3CC(OC4CC(OC6CC(C)(O)C(OC(C)=O)C(C)O6)C(O)C(C)O4)C(O)C(C)O3)[C@H]([C@H](OC)C(=O)[C@@H](O)[C@@H](C)O)C5)OC(C)C2OC(C)=O)OC1C (stereo not given in full) | -44.1% (active) | -10.6% (active) | -2.53% (active) | -11.7% (active) | -25.7% (active) | -19.7% (active) | -50.6% (active) | -64.2% (active) | 1.26% (active) | -57.6% (active) | -18.3% (active) | -14.9% (active) | -91.6% (active) | -8.36% (active) | -49.6% (active) | -10.5% (active) | -16.2% (active) | -73.9% (active) | -31.7% (active) | -86.3% (active)
3 | S=P(SP(=S)(c1ccccc1)c1ccccc1)(c1ccccc1)c1ccccc1 | 99% (inactive) | 96.6% (inactive) | 107% (inactive) | 111% (inactive) | 107% (inactive) | 86.7% (inactive) | 88.5% (inactive) | 106% (inactive) | 110% (inactive) | 118% (inactive) | 106% (inactive) | 97% (inactive) | 96.5% (inactive) | 94.1% (inactive) | 97.1% (inactive) | 95.8% (inactive) | 92.5% (inactive) | 103% (inactive) | 104% (inactive) | 101% (inactive)
4 | C[C@]12CCc3sc(Nc4ccc(F)cc4)nc3C1=CC[C@@H]1[C@@H]2CC[C@]2(C)C(=O)CC[C@@H]12 | 72.8% (inactive) | 86.7% (inactive) | 82.1% (inactive) | 82% (inactive) | 69.9% (inactive) | 96.8% (inactive) | 62% (inactive) | 79.5% (inactive) | 5.28% (active) | 86% (inactive) | 19.3% (inactive) | 5.92% (active) | 78.7% (inactive) | 84.4% (inactive) | 13.2% (inactive) | 69.3% (inactive) | 28.7% (inactive) | 54.4% (inactive) | 85.9% (inactive) | 90% (inactive)
5 | O=C(NC(Cl)=C(Cl)Cl)P(=O)(c1ccccc1)c1ccccc1 | 105% (inactive) | 101% (inactive) | 108% (inactive) | 104% (inactive) | 114% (inactive) | 97.4% (inactive) | 99.4% (inactive) | 101% (inactive) | 101% (inactive) | 118% (inactive) | 118% (inactive) | 121% (inactive) | 104% (inactive) | 98.9% (inactive) | 100% (inactive) | 110% (inactive) | 72.9% (inactive) | 106% (inactive) | 110% (inactive) | 111% (inactive)
6 | COc1ccc(/C=C(/C)[N+](=O)[O-])cc1OC | 62.2% (inactive) and 58.1% (inactive) | 88.7% (inactive) and 79.2% (inactive) | 48% (inactive) and 94.5% (inactive) | 48.3% (inactive) | 34.2% (inactive) and 22.9% (inactive) | -6.58% (active) and -11.5% (active) | -88.2% (active) and -73.2% (active) | 53.7% (inactive) and 52.9% (inactive) | -53.1% (active) and -23.3% (active) | -69.3% (active) and -76.2% (active) | 22.3% (inactive) and 13.5% (inactive) | 7.3% (active) and 5.18% (active) | -22.6% (active) and -51.7% (active) | 11.3% (inactive) and 28.8% (inactive) | -91.1% (active) and -95.7% (active) | 3.01% (active) and 44.6% (inactive) | 98.6% (inactive) and 104% (inactive) | 15.1% (inactive) | -88.6% (active) and -67.5% (active) | -52.6% (active) and -61.6% (active)
7 | CCCC1CCCCC12C(=O)NC(=O)NC2=O (stereo not given) | 97.2% (inactive) and 101% (inactive) | 91.1% (inactive) | 105% (inactive) and 94.3% (inactive) | 107% (inactive) | 101% (inactive) and 109% (inactive) | 103% (inactive) | 95.5% (inactive) and 89.7% (inactive) | 104% (inactive) and 98.2% (inactive) | 102% (inactive) and 96.6% (inactive) | 104% (inactive) and 110% (inactive) | 104% (inactive) and 109% (inactive) | 101% (inactive) | 86.4% (inactive) and 112% (inactive) | 89.3% (inactive) and 120% (inactive) | 104% (inactive) and 110% (inactive) | 105% (inactive) and 102% (inactive) | 95.5% (inactive) and 108% (inactive) | 97.1% (inactive) and 111% (inactive) | 103% (inactive) and 94.1% (inactive) | 96.4% (inactive) and 96.9% (inactive)
8 | N#CC(N)c1ccccc1 (stereo not given) | 109% (inactive) | 100% (inactive) | 113% (inactive) | 114% (inactive) | 102% (inactive) | 113% (inactive) | 109% (inactive) | 109% (inactive) | 105% (inactive) | 116% (inactive) | 106% (inactive) | 116% (inactive) | 98.9% (inactive) | 108% (inactive) | 112% (inactive) | 102% (inactive) | 102% (inactive) | 103% (inactive) | 101% (inactive) | 99.8% (inactive)
9 | CNC(=O)Oc1ccc(Cl)cc1SSc1cc(Cl)ccc1OC(=O)NC | 65.4% (inactive) | 102% (inactive) | 103% (inactive) | 95.2% (inactive) | 60.1% (inactive) | 42.7% (inactive) | 51.2% (inactive) | 103% (inactive) | 110% (inactive) | 110% (inactive) | 96.7% (inactive) | 63.1% (inactive) | 78.2% (inactive) | 78.3% (inactive) | 107% (inactive) | 65.8% (inactive) | 75.7% (inactive) | 98.2% (inactive) | 79% (inactive) | 112% (inactive)
10 | COC(=O)C12C3C4C1C1C2C3C41NC(=O)c1csc([C@@H](C[C@H](C(C)C)N(C)C(=O)[C@@H](NC(=O)[C@H]2CCCCN2C)C2CC2)OC(C)=O)n1 (stereo not given in full) | 35.8% (inactive) | 16.5% (inactive) | 38.5% (inactive) | 4.51% (active) | 7.89% (active) | 22.6% (inactive) | -21.1% (active) | 13% (inactive) | 22.7% (inactive) | -65.4% (active) | 8.04% (active) | 8.03% (active) | 63.9% (inactive) | 4.12% (active) | 19.7% (inactive) | 25.6% (inactive) | 9.2% (active) | -24.4% (active) | 56% (inactive) | 9.39% (active)
11 | Cc1c(C)c(N)c(C)c(C)c1N | 79.2% (inactive) | 98.5% (inactive) | 87.6% (inactive) | 90.6% (inactive) | 39.8% (inactive) | 97.5% (inactive) | 40.8% (inactive) | 79.6% (inactive) | 107% (inactive) | 91.9% (inactive) | 6.41% (active) | 97.8% (inactive) | 93.2% (inactive) | 83.2% (inactive) | 84.1% (inactive) | 91.5% (inactive) | 85.4% (inactive) | 108% (inactive) | 92.9% (inactive) | 98.7% (inactive)
12 | CN(C)[C@@H]1C(=O)C(C(N)=O)=C(O)[C@@]2(O)C(=O)C3=C(O)c4c(O)ccc(Cl)c4[C@@](C)(O)[C@H]3C[C@@H]12 | 99.6% (inactive) and 88.6% (inactive) | 93.3% (inactive) and 95.3% (inactive) | 84.8% (inactive) and 105% (inactive) | 90.3% (inactive) | 88.9% (inactive) and 101% (inactive) | 75.7% (inactive) and 11.8% (inactive) | 79.4% (inactive) and 32.7% (inactive) | 97% (inactive) | 91.3% (inactive) and 71.2% (inactive) | 92.8% (inactive) and 97.8% (inactive) | 103% (inactive) | 109% (inactive) and 93.8% (inactive) | 79.3% (inactive) and 80.7% (inactive) | 103% (inactive) and 98% (inactive) | 96.1% (inactive) and 94.3% (inactive) | 94.8% (inactive) and 98.9% (inactive) | 90.1% (inactive) and 103% (inactive) | 93.3% (inactive) and 92.1% (inactive) | 108% (inactive) and 106% (inactive) | 79.8% (inactive) and 92.6% (inactive)
